The entries come from a sample that favours hits as a whole.
FECH inh: inhibitors of human ferrochelatase, primary screen, biochemical, purified FECH, Ni-mesoporphyrin absorbance | Ferrochelatase, mitochondrial (Homo sapiens), P22830 | Ni-mesoporphyrin absorbance 550 nm | calls only at 10 µM (by protocol) | hit rate 3.3% among 20,000;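 active means enzyme reaction rate more than 3 SD below the solvent-only control wells on the same plate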;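 further: lower slope than DMSO wells means FECH inhibition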
Target sequence (P22830 whole entry, looked up): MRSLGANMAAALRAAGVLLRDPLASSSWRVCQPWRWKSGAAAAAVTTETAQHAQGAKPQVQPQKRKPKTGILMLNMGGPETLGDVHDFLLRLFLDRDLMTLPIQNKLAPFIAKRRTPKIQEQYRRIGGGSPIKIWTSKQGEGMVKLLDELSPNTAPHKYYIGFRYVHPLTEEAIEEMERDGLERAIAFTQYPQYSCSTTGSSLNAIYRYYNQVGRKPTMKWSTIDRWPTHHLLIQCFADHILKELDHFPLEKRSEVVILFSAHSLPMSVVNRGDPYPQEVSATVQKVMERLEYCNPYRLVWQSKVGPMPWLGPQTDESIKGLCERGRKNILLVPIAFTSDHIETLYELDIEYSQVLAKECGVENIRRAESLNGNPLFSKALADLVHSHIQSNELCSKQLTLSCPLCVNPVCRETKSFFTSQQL
Large screens that a line does not name were inactive.

C=CCN(Cc1cccc(OC)c1)C(=O)C(C)N1CCN(C)CC1 (stereo not given)	none
C=CCN(C(=O)Cn1c(=O)c2cnc(-c3ccccc3)nc2n(C)c1=O)c1ccccc1	none
CCOC(=O)c1ccccc1NC(=O)NCCc1nc2cccnc2n1C1CCCCC1	none
O=C(N1CCCCC1)N1CCc2c(nc(-c3ccccn3)[nH]c2=O)C1	none
Cc1cc(NC(=O)c2ccc(C(F)(F)F)cc2)n(-c2ncnc3c2cnn3-c2cccc(Cl)c2)n1	none
Cc1ccc2cc(-c3noc(CCC(=O)NCc4cccnc4)n3)c(=O)[nH]c2c1	none
Cc1cc(N2CCCCC2)nc(N2CCN(S(=O)(=O)c3ccccc3)CC2)n1	none
COc1ccccc1CNC(=O)c1[nH]cnc1C(=O)NCCN(C)C	none
Cc1cc(C)n2nc(CN(C(=O)c3ccccc3C)c3ccccc3)nc2n1	none
CCCc1n[nH]c(=O)n1-c1ccc(OC)cc1C	none
Cc1cccc(N(Cc2nc3nc(C)cc(C)n3n2)C(=O)CCc2ccccc2)c1	none
NS(=O)(=O)c1ccc(NC(=O)c2nn(-c3cccc(Cl)c3)ccc2=O)cc1	none
OC[C@H]1CCN(c2ncccc2Cl)C[C@@H]1O	none
Cc1ccc(CN2c3ccccc3-c3nc(SCC(=O)Nc4ccc(C)c(Cl)c4)ncc3S2(=O)=O)cc1	none
c1ccc(Cc2n[nH]c(Cn3nc4ccccc4n3)n2)cc1	none
Cc1cc(C)cc(C(=O)Nc2cc(C)nn2-c2ncnc3c2cnn3-c2cccc(Cl)c2)c1	FECH inh active
CCc1cccc(C)c1NC(=O)c1nc2ccccc2n(C)c1=O	none
Cc1ccccc1NS(=O)(=O)c1cc(N2C(=O)CCS2(=O)=O)ccc1C	FECH inh active
Cc1ccc(N2C(=O)CCS2(=O)=O)cc1S(=O)(=O)Nc1ccccc1	FECH inh active
CCN1C(SCC(=O)Nc2cccc(Br)c2)=NS(=O)(=O)c2ccccc21	FECH inh active
O=C1CCS(=O)(=O)N1c1ccc(S(=O)(=O)NC2CCCCC2)cc1	none
CCN(CC)CCCNC(=O)C1CCN(c2ccc(-c3cccc(C)c3)nn2)CC1	FECH inh active
CCc1ccc(S(=O)(=O)NCc2nc3cccnc3n2Cc2ccccc2)cc1	none
Cc1cccc(-c2cc(N3CCN(C(=O)NCC(C)C)CC3)ncn2)c1	none
Cc1ccoc1C(=O)N(CCN1CCCCCC1)C(C)C	none
Cc1nc(CC(=O)N2CCC(C(O)c3ccccn3)CC2)cs1 (stereo not given)	none
Cc1ccccc1-c1nc2nc(CNc3ccc(Cl)cc3)cc(=O)n2[nH]1	FECH inh active
CCN1C(SCC(=O)Nc2cc(Cl)ccc2C)=NS(=O)(=O)c2ccccc21	none
CC(O)CNc1nc(Nc2ccc(F)cc2)c2cnn(-c3ccccc3)c2n1 (stereo not given)	none
COc1ccc(C(=O)Nc2ccc(C)c(OCc3cc(=O)n4cccc(C)c4n3)c2)cc1	none
O=C(Nc1nc2n(n1)C(c1ccccc1Cl)C=C(c1ccc(Cl)cc1)N2)c1ccc(F)cc1 (stereo not given)	none
CC1CCCN(C(=O)c2[nH]cnc2C(=O)NCc2ccccc2)C1 (stereo not given)	none
CC(C)Cc1nc(-c2cc(C(C)C)[nH]n2)n(-c2ccccn2)n1	none
O=C1CCS(=O)(=O)N1c1ccc(S(=O)(=O)NC2CC2)cc1	FECH inh active
Cc1cc(CC(=O)N2C[C@H]3OC(=O)N(Cc4ccccn4)[C@H]3C2)on1	none
O=C(Nc1nc2n(n1)C(c1ccccc1Cl)C=C(c1ccc(Cl)cc1)N2)c1ccco1 (stereo not given)	FECH inh active
CN1CC(=O)N(CC(=O)Nc2ccc3c(c2)OCO3)c2ccccc2C1=O	FECH inh active
CC(C)c1ccc2c(c1)-c1ccccc1S(=O)(=O)N2CC(=O)NC(C)c1ccccc1 (stereo not given)	FECH inh active
Nc1nc(N2CCCCCC2)ncc1S(=O)(=O)c1cccs1	FECH inh active
CCOc1ccc(CNC(=O)COc2nc(CC)nc3onc(-c4ccc(F)cc4)c23)cc1	none
CCN1C(SCC(=O)Nc2cc(OC)cc(OC)c2)=NS(=O)(=O)c2ccccc21	none
CC(C)c1ccc2c(c1)-c1ccccc1S(=O)(=O)N2CC(=O)Nc1cccc(F)c1	FECH inh active
COc1ccc(OC)c(S(=O)(=O)NCCn2c(-c3ccccc3)nc3cccnc32)c1	none
Cc1cccc(C(=O)Nc2cccc(OCc3cc(=O)n4ccc(C)cc4n3)c2)c1	none
COc1cccc(-c2nc(CSc3nc(-c4cccc(Cl)c4)cc(=O)[nH]3)c(C)o2)c1OC	none
Cc1ccc(CNC(=O)C2(C)Cn3nc(C(=O)NCCN4CCCC4)cc3C(=O)N2C)cc1 (stereo not given)	none
COc1ccccc1C1CNC(=O)c2nc(CCCN3CCCC3)[nH]c2C1 (stereo not given)	none
COc1ccc(CN(C)C2CCN(C(=O)C(C)C)CC2)c2cccnc12	none
COc1cccc(Cn2c(C3CCCCC3)n[nH]c2=O)c1	none
CC(=O)NCCc1cn(-c2cccc(OC(C)C)c2)cn1	FECH inh active
Cc1ccc(CNc2ncnc3oc4c(c23)CCCC4)o1	none
Cc1ccc(CNC(=O)c2[nH]cnc2C(=O)NC(C)C)o1	none
CCC(=O)Nc1cccc(C(=O)NCc2sc(C)nc2CC)c1	FECH inh active
CCC(=O)NCCn1cnc(-c2ccccc2)c1-c1ccc2nonc2c1	none
COc1ccc(NC(=O)CN2CCN(Cc3ccccc3Cl)S2(=O)=O)cc1OC	none
CCN1C(SCC(=O)Nc2c(C)cccc2C)=NS(=O)(=O)c2ccccc21	FECH inh active
Cc1ccc(CNC(=O)c2nc[nH]c2C(=O)NCc2ccccn2)o1	FECH inh active
CCOc1ccc(S(=O)(=O)N2CCN(c3nc(C)cc(N(C)C)n3)CC2)cc1	none
Cc1cc(C)n2nc(CN(C(=O)C3CCCCC3)c3ccc(Cl)cc3)nc2n1	FECH inh active
CCc1nc(OCC(=O)NCc2ccc(SC)cc2)c2c(-c3ccc(F)cc3)noc2n1	none
O=C(CC1CCN(S(=O)(=O)c2ccccc2)CC1)NCCCN1CCCCC1	none
CCCCCN(C)C(=O)c1[nH]cnc1C(=O)NCc1ccccc1	none
CCc1ccccc1NC(=O)CN1CCN(Cc2ccccc2C)S1(=O)=O	none
COc1ccc(Cl)cc1S(=O)(=O)N1CCN(Cc2nc3cccnc3n2-c2ccccc2)CC1	none
CCN1C(SCC(=O)Nc2cc(Cl)c(OC)cc2OC)=NS(=O)(=O)c2ccccc21	none
COc1ccccc1CNC(=O)c1nc[nH]c1C(=O)N1CCc2ccccc2C1	none
O=S(=O)(NCc1nc2cccnc2n1C1CCCC1)c1cccc2nsnc12	none
CCc1ccccc1NC(=O)NCCc1nc2cccnc2n1Cc1ccc(C)cc1	none
COc1ccccc1NCc1cc(=O)n2[nH]c(-c3ccccc3C)nc2n1	none
O=C(NCc1ccccc1)c1nc[nH]c1C(=O)N1CCCCC1	none
O=C(CN1CCCN(Cc2ccccc2)S1(=O)=O)NCc1ccc(F)cc1	none
CC(=O)c1ccc(N2CCN(S(=O)(=O)c3cc(C(=O)N4CCCC4)cs3)CC2)cc1	FECH inh active
CCOC(=O)c1cc2ccsc2n1CC(=O)Nc1ccc(C(C)=O)cc1	none
COc1ccc(OC)c(NC(=O)CN2CCCN(Cc3ccc(C)cc3)S2(=O)=O)c1	none
Cc1cc(C)n2nc(CN(C(=O)c3cccc(Cl)c3)c3ccc(F)cc3)nc2n1	none
CCc1nc(OCC(=O)NCc2cccc(F)c2)c2c(C)c(C)oc2n1	none
CCc1ccccc1NC(=O)CSCc1nc(-c2ccc(C)cc2)no1	none
CCOC(=O)c1ccccc1NC(=O)CN1CCCN(Cc2cccc(C)c2)S1(=O)=O	none
CCc1c(C)nc2ncnn2c1Sc1ccccc1NC(=O)Nc1ccc(C)cc1	none

Compound activity deposited in PubChem by Corson Lab, School of Medicine, Indiana University.
